Reference: the supplement of paper PMC3545927
The other results are listed elsewhere or left out. The true hit rate is not given.

Molecular target: furin, P09958
Experiment: furin cleavage Z-score vs untreated control; higher = more cleavage, active = 3.5 or more, inactive = 1 or less, 8 variable residues between constant flanks
Procedure: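 Multiplexed peptide-cDNA fusion cleavage assay. 8-mer variable peptides flanked by constant Cys-Ala (N-term) and Ala-Gly-Asn-Ala-Ser-Ala-Ser-Ala (C-term) and conjugated to a cDNA oligonucleotide were bead-immobilised via the N-terminus. They were treated with purified furin at a 1:10 enzyme:substrate ratio in 50 mM HEPES pH 7.5, 1 mM CaCl2, 100 mM NaCl for 7.5, 15 or 30 min. Released cDNA was counted by next-generation sequencing, and log counts versus no-furin controls were lowess-adjusted and converted to robust Z-scores.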

furin, P09958, sequence (P09958 whole entry): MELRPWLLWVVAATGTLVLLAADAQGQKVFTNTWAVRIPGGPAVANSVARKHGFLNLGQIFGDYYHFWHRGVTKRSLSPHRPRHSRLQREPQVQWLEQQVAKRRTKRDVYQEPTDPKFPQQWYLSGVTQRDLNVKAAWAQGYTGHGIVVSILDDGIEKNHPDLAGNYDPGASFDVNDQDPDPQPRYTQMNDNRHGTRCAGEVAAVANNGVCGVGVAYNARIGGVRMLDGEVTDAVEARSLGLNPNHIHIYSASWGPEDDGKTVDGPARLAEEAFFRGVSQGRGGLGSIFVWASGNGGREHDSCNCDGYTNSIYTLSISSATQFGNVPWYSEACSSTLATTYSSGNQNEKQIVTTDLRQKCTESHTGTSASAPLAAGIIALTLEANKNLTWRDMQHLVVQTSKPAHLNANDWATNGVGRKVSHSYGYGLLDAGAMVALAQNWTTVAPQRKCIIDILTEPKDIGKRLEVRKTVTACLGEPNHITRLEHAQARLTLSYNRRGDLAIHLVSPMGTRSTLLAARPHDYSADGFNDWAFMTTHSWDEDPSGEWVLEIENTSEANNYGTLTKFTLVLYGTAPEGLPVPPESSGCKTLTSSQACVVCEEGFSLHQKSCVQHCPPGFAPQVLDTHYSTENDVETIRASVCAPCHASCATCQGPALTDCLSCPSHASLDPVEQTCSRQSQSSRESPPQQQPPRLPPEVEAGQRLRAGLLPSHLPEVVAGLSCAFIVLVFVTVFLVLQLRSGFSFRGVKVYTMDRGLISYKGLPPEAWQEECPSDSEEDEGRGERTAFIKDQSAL

Sequence	furin cleavage Z-score (7.5 min)	furin cleavage Z-score (15 min)	furin cleavage Z-score (30 min)
CASTGCSAHLAGNASASA [HC2516]	-1.2 (inactive)	0.402 (inactive)	-0.12 (inactive)
CAFNLRMKRDAGNASASA [FS-525]	14.3 (active)	12.3 (active)	10.8 (active)
CATNLRIKRDAGNASASA [FS-568]	14.5 (active)	15.3 (active)	10.7 (active)
CAVREVPCHRAGNASASA [HC2430]	-1.53 (inactive)	-1.03 (inactive)	-0.128 (inactive)
CARPGRRGRPAGNASASA [FS-492]	-0.496 (inactive)	-1.23 (inactive)	-0.0754 (inactive)
CAKPGRRGRAAGNASASA [FS-452]	6.38 (active)	5.76 (active)	4.89 (active)
CARPGRRVCAAGNASASA [FS-3259]	-0.847 (inactive)	-1.4 (inactive)	-1.34 (inactive)
CAKRWRRGRAAGNASASA [FS-1596]	6.85 (active)	6.38 (active)	4.94 (active)
CAPEMEECSQAGNASASA [HC1799]	0.387 (inactive)	0.44 (inactive)	0.854 (inactive)
CARERREVVRAGNASASA [FU3]	10.2 (active)	11.3 (active)	10.9 (active)
CARYKKAVFRAGNASASA [FS-3135]	2	0.2 (inactive)	2.99
CARERRDSGVAGNASASA [FS-2486]	-0.528 (inactive)	-0.224 (inactive)	0.24 (inactive)
CARYKRKSDEAGNASASA [FS-3177]	5.32 (active)	5.6 (active)	5.8 (active)
CARERRWDRGAGNASASA [FS-2010]	-1.3 (inactive)	-0.408 (inactive)	1.72
CARNVRFSDEAGNASASA [FS-2223]	0.545 (inactive)	-0.141 (inactive)	-1.68 (inactive)
CARYKRMVERAGNASASA [FS-2537]	7.23 (active)	7.48 (active)	6.63 (active)

Sequence	furin cleavage Z-score (7.5 min)	furin cleavage Z-score (15 min)	furin cleavage Z-score (30 min)
CARERRRAAKAGNASASA [FS-2550]	0.778 (inactive)	0.314 (inactive)	1.46
CARYKRKMTQAGNASASA [FS-1979]	-0.853 (inactive)	-0.612 (inactive)	-0.101 (inactive)
CARERRDAGRAGNASASA [FS-2137]	9.55 (active)	10.7 (active)	9.14 (active)
CATTPCSGTWAGNASASA [HC1918]	0.438 (inactive)	1.03	0.941 (inactive)
CAAEEYVEIRAGNASASA [HC1204]	-0.657 (inactive)	2	-1.07 (inactive)
CAQIVGGVYLAGNASASA [HC175]	-0.135 (inactive)	-2.24 (inactive)	-1.9 (inactive)
CAVVRCSMSYAGNASASA [HC2033]	1.28	0.684 (inactive)	-0.612 (inactive)
CARERRGPATAGNASASA [FS-2487]	-1.34 (inactive)	0.671 (inactive)	-0.709 (inactive)
CARERRNAIRAGNASASA [FS-3219]	3.48	4.37 (active)	4.64 (active)
CARERRRLMSAGNASASA [FS-2660]	-1.21 (inactive)	-0.546 (inactive)	0.262 (inactive)
CARYKRAGESAGNASASA [FS-2472]	8.25 (active)	10.6 (active)	7.78 (active)
CARERRADHVAGNASASA [FS-2330]	1.39	0.278 (inactive)	2.34
CARENRSLFTAGNASASA [FS-2009]	0.285 (inactive)	-0.333 (inactive)	-1.13 (inactive)
CARERRTLSVAGNASASA [FS-2661]	0.891 (inactive)	2.33	3.01
CARERRDLFTAGNASASA [FS-2659]	5.35 (active)	8.1 (active)	7.97 (active)
CARERRDVQRAGNASASA [FS-1696]	10.6 (active)	13.2 (active)	9.38 (active)
